Screens: PubChem, National Center for Advancing Translational Sciences (NCATS)
Shown are actives, neighbours in structure and some others; about 18% of the full set was active somewhere.
IL1B secr inh – qHTS for Inhibitors of Inflammasome Signaling: IL-1-beta AlphaLISA Primary Screen; THP-1 LPS/ATP IL-1B secretion, AlphaLISA, 16 h; stronger effect = lower value; activity change, % at 57.5 µM; actives 4.7% (n = 360,000); in the data active = activity change below about -50%; inconclusive = mostly about -30% to -49%; note: % is set by controls: 0 for no effect and ±100 for the full control effect
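Secreted IL-1B measured by AlphaLISA bead assay after 16 h compound exposure of THP-1 cells; compounds (final up to 57.5 uM) added 1 h before LPS (250 ng/mL) and ATP (1.25 mM) stimulation; lower signal means less secretion.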
TDP1 block – qHTS Assay for Inhibitors of Tyrosyl-DNA Phosphodiesterase (TDP1); AID 485290, 2010; actives 0.28% (n = 350,000); Potency, µM (titrated, usually from 130 µM), for inactives: at the top dose activity change, negative = inhibition, actives largely listed as inhibitors; recombinant TDP1, AlphaScreen DNA substrate cleavage; Tyrosyl-DNA phosphodiesterase 1 (Homo sapiens), Q9NUW8; note: potency is the fitted concentration of half-maximal effect; % is set by controls: 0 for no effect and ±100 for the full control effect; nearly all actives have a fitted effect of over 40% in size
Target sequence (Q9NUW8 whole entry, looked up): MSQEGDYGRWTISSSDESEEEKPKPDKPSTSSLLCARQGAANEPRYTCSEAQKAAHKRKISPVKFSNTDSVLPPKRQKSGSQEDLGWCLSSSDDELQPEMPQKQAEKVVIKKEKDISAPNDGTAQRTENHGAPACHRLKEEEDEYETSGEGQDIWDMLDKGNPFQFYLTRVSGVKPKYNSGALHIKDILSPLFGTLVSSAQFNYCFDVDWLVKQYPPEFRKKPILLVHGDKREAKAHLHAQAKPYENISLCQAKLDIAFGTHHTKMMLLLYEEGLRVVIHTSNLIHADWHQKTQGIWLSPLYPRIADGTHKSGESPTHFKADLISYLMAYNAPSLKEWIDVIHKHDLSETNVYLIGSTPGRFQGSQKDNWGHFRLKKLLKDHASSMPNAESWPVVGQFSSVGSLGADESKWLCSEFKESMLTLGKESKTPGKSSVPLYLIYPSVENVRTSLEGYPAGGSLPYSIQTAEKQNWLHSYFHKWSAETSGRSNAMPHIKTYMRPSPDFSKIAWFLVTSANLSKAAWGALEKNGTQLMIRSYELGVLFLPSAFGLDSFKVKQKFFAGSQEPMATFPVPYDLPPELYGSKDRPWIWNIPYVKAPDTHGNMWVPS
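Recombinant E. coli-expressed Tdp1 (1 nM) preincubated with compound 15 min at RT, then 5'-biotin/3'-phosphotyrosine-FITC DNA substrate (15 nM) added for 5 min. AlphaScreen beads (10 ug/ml) added, 10 min RT; tyrosine-FITC cleavage read as signal loss.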
HepG2 tox-1 – qHTS for Inhibitors of TGF-b: Cytotox Counterscreen. HepG2 CAGA-GFP viability, ATP luminescence, 18 h. Potency, µM (titrated, usually from 46.1 µM), inactives show at the top dose activity change, negative = cytotoxicity, hits mostly cytotoxic. actives 0.76% (n = 410,000); note: potency is the fitted concentration of half-maximal effect
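HepG2 CAGA-GFP cells (1000/well, DMEM with 1% FBS) received compound, then TGF-beta at 500 pg/mL final, and were incubated 18 hours at 37 degrees C. Viability was read by CellTiter-Glo luminescence. Media-only wells were set as complete cell-killing and DMSO as no toxicity.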
DT40 TDP1 no CPT – qHTS for Inhibitors of human tyrosyl-DNA phosphodiesterase 1 (TDP1): qHTS in cells in absence of CPT. DT40 Tdp1-/- hTDP1 cells, no CPT, ATP luminescence, 48 h. Potency, µM (doses to about 46.2 µM), inactives show at the top dose activity change, negative = growth inhibition, most hits filed as inhibitors. actives 15% (n = 420,000). AID 686978, 2013; note: potency is the fitted concentration of half-maximal effect; % is set by controls: 0 for no effect and ±100 for the full control effect; nearly all actives have a fitted effect of over 55% in size
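DT40 Tdp1-/-;hTDP1 cells, no CPT (DMSO vehicle only), 400 cells/well; compounds pin-transferred; ≥48 hr, 37 °C; CellTiter-Glo 30 min RT dark, luminescence read.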
TGFb SMAD3 inh – qHTS for Inhibitors of TGF-b; HepG2 CAGA-GFP TGF-b/SMAD3 reporter, GFP fluorescence, 18 h; TGF-beta stimulated, 500 pg/mL final; Potency, µM (titrated, usually from 46.1 µM), for the others: top-dose activity, negative = inhibition, actives largely listed as inhibitors; actives 1.2% (n = 410,000); AID 588855, 2011; note: potency is the fitted concentration of half-maximal effect; % is set by controls: 0 for no effect and ±100 for the full control effect; nearly all actives have a fitted effect of over 65% in size
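Read-out: total well GFP (ex488/em500-530) summed from mean per-cell fluorescence. Cells: HEPG2 CAGA-GFP, 1% FBS DMEM, 18 h at 37 degrees C with 500 pg/mL final TGF-beta. Unstimulated wells served as the full-inhibition control; stimulated DMSO wells = 0%.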
TDP1 cell CPT – qHTS for Inhibitors of human tyrosyl-DNA phosphodiesterase 1 (TDP1): qHTS in cells in presence of CPT | actives 12% (n = 420,000) | Potency, µM (titrated, usually from 46.2 µM), without a hit: top-dose activity change, negative = growth inhibition, hits mostly inhibitors | chicken DT40 Tdp1-/-;hTDP1 cells + 20 nM CPT, ATP luminescence, 48 h; note: potency is the fitted concentration of half-maximal effect; % is set by controls: 0 for no effect and ±100 for the full control effect; nearly all actives have a fitted effect of over 55% in size
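Cell growth measured by CellTiter-Glo luminescence after a minimum 48 h, 37 C compound exposure with 20 nM CPT in Tdp1-knockout DT40 cells stably expressing hTDP1, seeded 400/well; qHTS titration format.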
TGFb CAGA inh – qHTS for Inhibitors of TGF-b: Confirmation of Cherry Picks; Potency, µM (highest dose often 46.1 µM), inactives show at the highest dose activity, negative = inhibition, usual class: inhibitors; actives 63% (n = 1,600); shares compounds with TGFb SMAD3 inh; HepG2 CAGA-GFP TGF-b reporter, GFP fluorescence, 18 h; cells stimulated with TGF-beta, 500 pg/mL; note: potency is the fitted concentration of half-maximal effect; % is set by controls: 0 for no effect and ±100 for the full control effect; nearly all actives have a fitted effect of over 65% in size
HepG2 tox-2 – qHTS for Inhibitors of TGF-b: Cytotox Counterscreen for Cherry Picks; shares compounds with TGFb SMAD3 inh; HepG2 CAGA-GFP viability, ATP luminescence, 18 h; cells stimulated with TGF-beta, 500 pg/mL; Potency, µM (highest dose often 46.1 µM), for inactives: at the highest dose activity, negative = cytotoxicity, most hits filed as inhibitors; actives 27% (n = 1,600); AID 720535, 2013; note: potency is the fitted concentration of half-maximal effect; % is set by controls: 0 for no effect and ±100 for the full control effect; nearly all actives have a fitted effect of over 70% in size
CCL64 TGFb inh – qHTS for Inhibitors of TGF-b: CCL64 Cells Orthogonal Assay for Cherry Picks. shares compounds with TGFb SMAD3 inh. CCL64 CAGA-GFP reporter, TGF-b stimulated, GFP fluorescence, 18 h. Potency, µM (top dose mostly 46.1 µM), for inactives: top-dose activity, negative = inhibition, hits mostly inhibitors. actives 41% (n = 1,600). AID 720536, 2013; note: potency is the fitted concentration of half-maximal effect; nearly all actives have a fitted effect of over 65% in size
COP TGFb inh – qHTS for Inhibitors of TGF-b: Hit Validation in HepG2 Cells using COP promoter; actives 3% (n = 1,600); shares compounds with TGFb SMAD3 inh; HepG2 COP-GFP TGF-b reporter, GFP fluorescence, 18 h; cells stimulated by added recombinant TGF-beta; Potency, µM (highest dose often 46.1 µM), for inactives: top-dose activity, negative = inhibition, usual class: inhibitors; note: potency is the fitted concentration of half-maximal effect; nearly all actives have a fitted effect of over 70% in size
The depositor's hits bear a star; ? = inconclusive; . = not tested or not shown; [ ] = remark or other dose. Unless noted, calls come from the whole dose curve; as a rule, active = well fitted curve in the direction sought with a large enough effect; inconclusive = small, poorly fitted or top-dose-only effect, or another doubt; inactive = no such curve, though single readings can be large; an effect the other way counts as inactive or inconclusive.

SMILES	IL1B secr inh	TDP1 block	HepG2 tox-1	DT40 TDP1 no CPT	TGFb SMAD3 inh	TDP1 cell CPT	TGFb CAGA inh	HepG2 tox-2	CCL64 TGFb inh	COP TGFb inh
COc1cc(/C=C/C(=O)OCC(=O)NCCc2ccccc2)cc(OC)c1OC	17	-2%	2%	-4%	3%	1%	.	.	.	.
O=C(Nc1ccc([N+](=O)[O-])cc1)Nc1ccc(OC(F)F)c(Cl)c1	-89*	3%	13µM*	1.6µM*	4.5µM*	2.3µM*	13µM*	5.8µM*	3.7µM*	?
CN(C)C(=O)C[C@@H]1C=C[C@@H](NC(=O)C2CCC2)[C@@H](CO)O1	-6	.	.	8%	.	-4%	.	.	.	.
COc1ccc(C2Nc3ccccc3C(=O)N2Cc2cccc3ccccc23)cc1COc1ccc(NC(C)=O)cc1 (centres undefined)	.	2%	.	.	.	.	.	.	.	.
COCCN(C(=O)COC(=O)c1ccccc1Nc1ccccc1)c1c(N)n(Cc2ccccc2)c(=O)[nH]c1=O	-53*	.	-3%	?	11µM*	21µM*	15µM*	-28%	1.6µM*	20%
CC1(CCc2ccccc2)NC(=O)N(CC(=O)N2CC(=O)Nc3ccccc32)C1=O (centres undefined)	-14	0%	14%	-8%	4%	-11%	.	.	.	.
O=C1Cc2c([nH]c3ccc(Br)cc23)-c2ccccc2N1	-97*	7%[56.1 µM]	-9%	?	2.8µM*	?	0.92µM*	3.7µM*	2.9µM*	28%
CC(C)=CCC/C(C)=C/CNC(=O)C[C@H]1C[C@H](C(=O)N2CCOCC2)[C@@]2(C)c3[nH]c4ccc(Cl)cc4c3CCN2C1=O	-65*	4%[56.1 µM]	18µM*	?	10µM*	23µM*	13µM*	?	13µM*	-20%
Cc1ccccc1OCC(O)CNC1CCC(NCC(O)COc2ccccc2C)CC1 (centres undefined)	-98*	.	1.8µM*	2.3µM*	5.6µM*	3.7µM*	4.6µM*	5.2µM*	?	?
O=C(COC(=O)COc1ccccc1[N+](=O)[O-])NCc1ccc2c(c1)OCO2	29	-21%	-3%	15%	-20%	6%	.	.	.	.
CN1CC(=O)NC1=N	.	.	.	14%	.	10%	.	.	.	.
O=C(O)c1cccc(S(=O)(=O)Nc2ccc([N+](=O)[O-])cc2O)c1	7	-1%	-16%	-15%	-4%	1%	.	.	.	.
O=C(NCCCO)C(=O)Nc1cc2c3c(c1)CCC(=O)N3CCC2	19	2%	8%	8%	19%	11%	.	.	.	.
COc1ccc(CNC(=O)c2nc(S(=O)(=O)Cc3ccccc3)ncc2Cl)cc1	-99*	6%	13µM*	1.3µM*	6.3µM*	1.3µM*	3.7µM*	16µM*	2.3µM*	?
COc1ccc(COc2cc(-c3cccc(OC)c3)nc3ccc(N)cc23)cc1	14	11%	-1%	1.5µM*	7.1µM*	1.5µM*	3.3µM*	-19%	1.8µM*	-20%
CC[C@H](C)C1OC(=O)[C@@H](C)[C@@H](CC)NC(=O)[C@H](C)N(C)C(=O)C(C)(C)C(=O)C(C)NC(=O)[C@H](Cc2ccc(OC)cc2)N(C)C(=O)[C@H](C(C)C)N(C)C(=O)CNC(=O)[C@H](CC(C)C)N(C)C(=O)CNC1=O (some centres undefined)	-10	.	4%	0.18µM*	0.5µM*	0.15µM*	1µM*	?	1.3µM*	47%
COc1ccccc1NS(=O)(=O)c1ccc(-c2cnc(C3CC3)o2)cc1	26	2%	-24%	0.92µM*	11µM*	0.73µM*	?	?	?	4%
Cc1ccc(Cc2c(-c3ccc(Cl)cc3)nc3cc(C)c(Br)c(C)n23)cc1	0	.	-21%	-14%	11µM*	?	21µM*	-24%	-18%	-7%
O=C(NCCc1nnc2ccc(SCC(=O)N3CCCC3)nn12)c1ccc(F)cc1	0	5%[56.1 µM]	6%	24%	0%	-4%	.	.	.	.
Cc1cccc(N(C)S(=O)(=O)c2ccc(-c3cnc(C4CC4)o3)cc2)c1	112	-2%	-2%	0.037µM*	7.9µM*	0.029µM*	4.6µM*	?	6.5µM*	30%
COc1ccc(C(c2c(O)ccc3ccccc23)N2CCOCC2)c(OC)c1 (centres undefined)	0	2%	-114%	29µM*	6.3µM*	?	?	23µM*	?	?
Cc1cccn2c(=O)c3cc(C(=O)NC(C)C)c(=N)n(Cc4ccncc4)c3nc12	-5	2%	-17%	-16%	1%	-26%	.	.	.	.
Cc1cc(C)c(NC(=O)CN2C(=O)c3cccnc3Sc3ccccc32)c(C)c1	.	8%	3%	-31%	-2%	?	.	.	.	.
